The full data set covers some 7,900 targets. This sample favours those with a hit. About 0.6% of all pairs of compound and target were hits. A number with no mark means an inactive call.
Compound: c1cn2cc(-c3ccc4cn[nH]c4c3)nc(Nc3ccc(N4CCOCC4)cc3)c2n1 [entospletinib]
Experiment: log2 fold change, soluble protein after heating vs DMSO (PISA); higher = thermal stabilisation; K562 cells, 10 uM, 30 min; active = over 0.2 and 3.5 SD of the protein, either way, in both replicates (recomputed)
How it was run: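 For each measurement, 10 μM compound was applied for 30 min to K562 cells at 2×10^6 cells/mL. Aliquots were heated for 3 min across 48°C-58°C, pooled, and extracted in PBS with 0.5% NP-40 at 4°C; the supernatant after 21,000xg for 90 min was soluble protein. This was quantified by TMTpro 16plex LC-MS/MS with channel sums equalised, and thermal stability was reported relative to control samples from duplicates, on a log2 fold-change scale.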

Chain of UniProt P11182 (P11182 whole entry, looked up): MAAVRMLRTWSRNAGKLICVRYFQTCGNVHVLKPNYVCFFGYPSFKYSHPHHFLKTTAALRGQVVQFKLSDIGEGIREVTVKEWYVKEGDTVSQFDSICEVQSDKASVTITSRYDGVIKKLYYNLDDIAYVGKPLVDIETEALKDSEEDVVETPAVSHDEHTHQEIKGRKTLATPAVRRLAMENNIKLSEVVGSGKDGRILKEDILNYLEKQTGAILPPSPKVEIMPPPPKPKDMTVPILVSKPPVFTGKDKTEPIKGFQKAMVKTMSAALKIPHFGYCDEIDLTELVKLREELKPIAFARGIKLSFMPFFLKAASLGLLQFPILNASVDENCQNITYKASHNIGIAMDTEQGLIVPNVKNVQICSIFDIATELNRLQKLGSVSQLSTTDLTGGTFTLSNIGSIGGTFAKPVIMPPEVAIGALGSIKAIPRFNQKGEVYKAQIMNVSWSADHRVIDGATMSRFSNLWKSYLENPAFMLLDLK
Chain of UniProt Q8N128 (Q8N128 whole entry, looked up): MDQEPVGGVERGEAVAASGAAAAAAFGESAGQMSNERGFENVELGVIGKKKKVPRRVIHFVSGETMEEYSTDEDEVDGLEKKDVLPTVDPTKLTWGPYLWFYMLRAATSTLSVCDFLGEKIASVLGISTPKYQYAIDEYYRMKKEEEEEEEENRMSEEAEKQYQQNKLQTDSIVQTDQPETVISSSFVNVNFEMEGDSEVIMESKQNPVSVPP
Chain of UniProt Q8N6R0 (Q8N6R0 whole entry, looked up): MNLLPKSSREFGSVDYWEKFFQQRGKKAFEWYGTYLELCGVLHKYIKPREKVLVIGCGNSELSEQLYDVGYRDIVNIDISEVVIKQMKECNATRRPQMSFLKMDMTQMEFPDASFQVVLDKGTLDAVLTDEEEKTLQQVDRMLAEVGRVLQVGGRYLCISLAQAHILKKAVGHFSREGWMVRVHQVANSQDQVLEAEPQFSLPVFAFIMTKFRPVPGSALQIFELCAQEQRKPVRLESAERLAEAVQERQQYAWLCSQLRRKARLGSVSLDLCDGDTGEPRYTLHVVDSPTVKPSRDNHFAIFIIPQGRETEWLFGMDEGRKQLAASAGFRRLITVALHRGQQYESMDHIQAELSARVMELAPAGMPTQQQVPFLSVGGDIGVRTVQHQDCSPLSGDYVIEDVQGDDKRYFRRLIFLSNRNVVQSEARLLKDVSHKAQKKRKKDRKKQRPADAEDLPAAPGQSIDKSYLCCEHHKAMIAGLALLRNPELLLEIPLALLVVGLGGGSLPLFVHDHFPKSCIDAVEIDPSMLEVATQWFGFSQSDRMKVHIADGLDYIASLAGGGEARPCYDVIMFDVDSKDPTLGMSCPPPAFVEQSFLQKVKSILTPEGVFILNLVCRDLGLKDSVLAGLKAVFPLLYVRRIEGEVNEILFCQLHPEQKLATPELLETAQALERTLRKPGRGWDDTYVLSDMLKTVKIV
Chain of UniProt Q96KP1 (Q96KP1 whole entry, looked up): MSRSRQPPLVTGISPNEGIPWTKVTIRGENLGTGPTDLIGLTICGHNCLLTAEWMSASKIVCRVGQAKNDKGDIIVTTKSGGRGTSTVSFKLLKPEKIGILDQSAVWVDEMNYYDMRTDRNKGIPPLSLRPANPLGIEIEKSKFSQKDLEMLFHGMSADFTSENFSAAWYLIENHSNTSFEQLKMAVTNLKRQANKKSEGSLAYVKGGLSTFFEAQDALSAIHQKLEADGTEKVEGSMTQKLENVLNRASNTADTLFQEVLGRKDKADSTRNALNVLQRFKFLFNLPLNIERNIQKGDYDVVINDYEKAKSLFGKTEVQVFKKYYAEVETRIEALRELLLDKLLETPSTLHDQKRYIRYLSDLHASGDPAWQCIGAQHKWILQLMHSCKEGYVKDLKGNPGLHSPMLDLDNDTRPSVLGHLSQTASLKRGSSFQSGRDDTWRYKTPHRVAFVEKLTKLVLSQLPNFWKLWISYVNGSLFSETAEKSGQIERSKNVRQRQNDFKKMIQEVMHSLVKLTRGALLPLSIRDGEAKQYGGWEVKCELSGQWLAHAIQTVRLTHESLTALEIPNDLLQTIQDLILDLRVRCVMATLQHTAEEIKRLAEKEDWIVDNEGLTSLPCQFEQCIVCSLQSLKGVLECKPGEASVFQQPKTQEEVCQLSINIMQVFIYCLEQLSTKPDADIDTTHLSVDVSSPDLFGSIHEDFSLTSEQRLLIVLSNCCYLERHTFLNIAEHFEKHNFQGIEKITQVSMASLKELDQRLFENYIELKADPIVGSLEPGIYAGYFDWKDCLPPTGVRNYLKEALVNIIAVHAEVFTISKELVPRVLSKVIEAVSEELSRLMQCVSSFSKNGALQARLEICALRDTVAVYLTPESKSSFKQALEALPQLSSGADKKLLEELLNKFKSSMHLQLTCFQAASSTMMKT
Chain of UniProt Q5W0V3 (Q5W0V3 whole entry, looked up): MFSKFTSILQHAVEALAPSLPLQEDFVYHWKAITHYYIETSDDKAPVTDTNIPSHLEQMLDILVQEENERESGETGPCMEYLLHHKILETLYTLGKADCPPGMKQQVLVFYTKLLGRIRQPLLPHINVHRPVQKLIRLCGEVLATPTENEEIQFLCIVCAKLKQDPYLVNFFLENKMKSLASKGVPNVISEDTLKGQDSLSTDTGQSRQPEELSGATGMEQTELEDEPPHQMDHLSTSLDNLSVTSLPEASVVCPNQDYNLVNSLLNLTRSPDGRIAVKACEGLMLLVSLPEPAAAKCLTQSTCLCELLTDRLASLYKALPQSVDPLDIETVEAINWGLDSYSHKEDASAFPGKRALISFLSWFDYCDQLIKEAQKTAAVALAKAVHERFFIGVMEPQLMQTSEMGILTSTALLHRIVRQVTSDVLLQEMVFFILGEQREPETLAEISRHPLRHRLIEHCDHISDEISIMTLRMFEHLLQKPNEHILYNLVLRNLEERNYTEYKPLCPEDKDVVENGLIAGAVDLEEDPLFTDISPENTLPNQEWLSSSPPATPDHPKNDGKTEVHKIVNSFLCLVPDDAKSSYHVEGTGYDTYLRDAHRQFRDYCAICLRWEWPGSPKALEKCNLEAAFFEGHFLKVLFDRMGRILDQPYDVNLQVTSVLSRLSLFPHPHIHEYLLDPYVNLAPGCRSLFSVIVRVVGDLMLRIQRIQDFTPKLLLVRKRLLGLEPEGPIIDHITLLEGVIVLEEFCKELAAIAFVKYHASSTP
Chain of UniProt Q13409 (Q13409 whole entry, looked up): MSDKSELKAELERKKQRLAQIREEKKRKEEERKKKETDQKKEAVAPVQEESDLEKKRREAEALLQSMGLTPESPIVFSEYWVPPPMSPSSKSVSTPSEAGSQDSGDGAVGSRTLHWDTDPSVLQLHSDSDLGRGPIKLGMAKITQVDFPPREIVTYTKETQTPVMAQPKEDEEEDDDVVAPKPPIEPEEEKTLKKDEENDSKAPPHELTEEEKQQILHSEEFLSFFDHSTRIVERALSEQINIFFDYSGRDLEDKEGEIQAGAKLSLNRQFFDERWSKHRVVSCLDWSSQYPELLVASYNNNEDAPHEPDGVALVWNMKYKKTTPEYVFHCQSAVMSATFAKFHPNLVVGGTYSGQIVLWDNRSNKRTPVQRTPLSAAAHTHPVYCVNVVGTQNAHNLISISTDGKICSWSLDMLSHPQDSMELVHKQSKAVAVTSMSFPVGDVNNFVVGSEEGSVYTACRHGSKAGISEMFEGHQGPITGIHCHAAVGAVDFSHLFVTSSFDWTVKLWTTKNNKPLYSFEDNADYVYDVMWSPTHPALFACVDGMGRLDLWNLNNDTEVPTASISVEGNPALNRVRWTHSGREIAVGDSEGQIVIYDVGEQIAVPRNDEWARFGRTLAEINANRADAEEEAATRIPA
Chain of UniProt P50570 (P50570 whole entry, looked up): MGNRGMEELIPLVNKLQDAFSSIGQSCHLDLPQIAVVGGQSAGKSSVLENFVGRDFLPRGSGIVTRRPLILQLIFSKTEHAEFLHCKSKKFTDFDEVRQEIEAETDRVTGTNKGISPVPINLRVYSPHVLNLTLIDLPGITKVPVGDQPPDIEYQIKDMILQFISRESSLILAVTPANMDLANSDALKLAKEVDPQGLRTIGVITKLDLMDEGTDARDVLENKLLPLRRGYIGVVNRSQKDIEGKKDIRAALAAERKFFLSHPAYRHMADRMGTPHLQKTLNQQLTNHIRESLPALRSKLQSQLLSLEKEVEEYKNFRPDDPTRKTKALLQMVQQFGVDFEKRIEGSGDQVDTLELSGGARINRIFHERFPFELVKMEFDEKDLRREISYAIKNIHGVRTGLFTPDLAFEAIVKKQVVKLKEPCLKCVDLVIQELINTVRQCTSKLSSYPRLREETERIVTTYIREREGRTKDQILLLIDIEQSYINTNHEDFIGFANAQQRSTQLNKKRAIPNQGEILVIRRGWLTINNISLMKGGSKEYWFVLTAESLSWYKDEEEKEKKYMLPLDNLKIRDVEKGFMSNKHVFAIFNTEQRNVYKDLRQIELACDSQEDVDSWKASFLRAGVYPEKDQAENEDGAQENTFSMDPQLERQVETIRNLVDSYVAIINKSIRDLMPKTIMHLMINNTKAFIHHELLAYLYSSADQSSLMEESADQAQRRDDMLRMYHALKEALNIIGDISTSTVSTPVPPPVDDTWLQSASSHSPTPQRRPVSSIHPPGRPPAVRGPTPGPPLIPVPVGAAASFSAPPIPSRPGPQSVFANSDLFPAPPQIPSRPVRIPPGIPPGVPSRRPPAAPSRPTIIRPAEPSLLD
Chain of UniProt Q8TCE6 (Q8TCE6 whole entry, looked up): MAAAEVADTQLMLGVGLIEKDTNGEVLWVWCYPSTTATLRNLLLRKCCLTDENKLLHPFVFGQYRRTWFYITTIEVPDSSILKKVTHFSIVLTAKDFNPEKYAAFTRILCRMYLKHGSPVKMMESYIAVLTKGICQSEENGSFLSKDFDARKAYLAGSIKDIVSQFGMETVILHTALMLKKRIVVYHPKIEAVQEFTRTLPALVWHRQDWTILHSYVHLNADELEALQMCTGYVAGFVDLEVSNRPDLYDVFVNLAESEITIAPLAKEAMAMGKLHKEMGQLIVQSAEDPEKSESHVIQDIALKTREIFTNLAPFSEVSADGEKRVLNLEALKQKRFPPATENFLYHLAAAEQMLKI

Target	log2 fold change
EIF2S3 (UniProt P41091)	-0.051
DENND10 (UniProt Q8TCE6)	-0.006
EEF1AKNMT (UniProt Q8N6R0)	0.059
DNAJC1 (UniProt Q96KC8)	0.015
CYFIP1 (UniProt Q7L576)	-0.018
DAB2 (UniProt P98082)	0.043
EXOC2 (UniProt Q96KP1)	-0.005
EFCAB14 (UniProt O75071)	0.001
DNAJC24 (UniProt Q6P3W2)	0.186
FAM160B1 (UniProt Q5W0V3)	0.008
EED, A0A5F9ZI63	0.037
DCAF4 (UniProt Q8WV16)	-0.146
DHX40 (UniProt Q8IX18)	-0.055
FADS1, A0A0A0MR51	0.055
DYNC1I2 isoform 5 (UniProt Q13409)	0.038
DOLPP1 (UniProt Q86YN1)	0.055
DDX27 (UniProt Q96GQ7)	-0.035
DDX39A (UniProt O00148)	0.022

Target	log2 fold change
DDX46 (UniProt Q7L014)	-0.043
CYP51A1 (UniProt Q16850)	0.093
DHRS3 (UniProt O75911)	-0.041
FAM193B (UniProt Q96PV7)	-0.031
EIF4A1 (UniProt P60842)	-0.083
DCAF10 (UniProt Q5QP82)	0.307
ELF1 (UniProt P32519)	-0.082
DNM2 isoform 4 (UniProt P50570)	-0.257
FAM177A1 isoform 2 (UniProt Q8N128)	0.05
DDB1 (UniProt Q16531)	0.001
FAM117A (UniProt Q9C073)	0.067
EIF4G3 isoform 3 (UniProt O43432)	0.118
ERCC6 (UniProt Q03468)	0.045
DHRS1 (UniProt Q96LJ7)	-0.613
DBT (UniProt P11182)	0.025
DCAF6 isoform 3 (UniProt Q58WW2)	-0.008
CTSS (UniProt P25774)	0.07

Reference: the supplement of paper PMC10849652
